Here are results for 17 compounds from PubChem BioAssay.

Assay [1] can be described thus: compounds binding Alexa647 anti-His antibody – biochemical, small-molecule microarray, 635 nm fluorescence, artefact control for SMM control protein annotation, primary screen (AID 1128).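 Note: score merges feature fluorescence with signal-to-noise for each printed compound spot.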 The conditions noted are these: higher = more signal.
The test system of assay [2] is Human papillomavirus type 1a E7 protein (residues 1-88). Briefly: HPV1a E7 small-molecule binders, primary screen, biochemical, small-molecule microarray, residues 1-88, 635 nm (AID 1129). The conditions noted are these: small-molecule microarray binding, fluorescence 635 nm; higher = more signal.
For assay [3], the target named is Focal adhesion kinase 1 (Homo sapiens) (UniProt Q05397). Briefly: PTK2 protein binding on printed compound slides – biochemical, small-molecule microarray, 635/667 nm fluorescence, BSA, DTT, primary screen (AID 1130).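 Note: composite of spot emission at 667 nm and signal to noise over triplicate slides.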 The conditions noted are these: 635 nm fluorescence, higher = more signal.
The test system of assay [4] is Fibrinogen (Alexa647-labelled). Description: Alexa647-fibrinogen binding to printed small molecules – biochemical, small-molecule microarray, 635/667 nm fluorescence, artefact control for SMM control-protein annotation, profiling panel (AID 1131).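 Note: z-score merges 667 nm fluorescence with per-spot signal-to-noise over triplicate slides.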 The conditions noted are these: fibrinogen-A647 binding fluorescence, higher = more signal.
For assay [5], the target named is Follistatin (Homo sapiens) (UniProt P19883). Briefly: FST protein binding to printed compounds – biochemical, small-molecule microarray, 635/667 nm fluorescence, primary screen (AID 1132). The conditions noted are these: 635 nm fluorescence, higher = more signal.
The target of assay [6] is Fibroblast growth factor 2 (Homo sapiens) (UniProt P09038). Briefly: basic fibroblast growth factor binding to printed compounds – biochemical, small-molecule microarray, 635/667 nm fluorescence, primary screen (AID 1133). The conditions noted are these: FGF2, fluorescence 635/667, higher = more signal.
Assay [7] is described as follows: JC-1 mitochondrial potential readout, lung cancer cells – cell-based, A549, JC-1 fluorescence, basal, 24 h, 100 nL, profiling panel (AID 1138).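 Note: A549 lung adenocarcinoma cells under basal conditions with no added stimulus; test concentration not given here.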 Particulars: higher = more signal.
In the next assay the test system is Lefty1. Briefly: Lefty1 protein binding to printed compounds – biochemical, small-molecule microarray, 635/667 nm fluorescence, primary screen (AID 1139). Particulars: fluorescence 635/667, higher = more signal.
In assay [8] the test system is wheat germ agglutinin (Triticum aestivum), Alexa647-labelled. Briefly: Alexa647-WGA lectin binding to printed small molecules – biochemical, small-molecule microarray, 635/667 nm fluorescence, artefact control for SMM control-protein annotation, profiling panel (AID 1140).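 Note: score merges 667 nm feature emission with signal to noise over triplicate slides.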 Particulars: WGA-A647 binding, 635 nm fluorescence, higher = more signal.
For assay [9], the target named is Luciferin 4-monooxygenase (Photinus pyralis) (UniProt P08659). Briefly: inhibition of purified Photinus pyralis luciferase – biochemical, luminescence, purified enzyme, 2006 set, primary screen (AID 1141).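 Note: cell-free assay with purified firefly luciferase at 100 ng per well in PBS; test concentration not given here.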 The conditions noted are these: purified firefly luciferase, SteadyGlo luminescence, 30 min; higher = more signal, called active from +8 up or from −8 down.

The source made the active and inactive calls.

Chain of Luciferin 4-monooxygenase (Photinus pyralis) (P08659 whole entry, looked up): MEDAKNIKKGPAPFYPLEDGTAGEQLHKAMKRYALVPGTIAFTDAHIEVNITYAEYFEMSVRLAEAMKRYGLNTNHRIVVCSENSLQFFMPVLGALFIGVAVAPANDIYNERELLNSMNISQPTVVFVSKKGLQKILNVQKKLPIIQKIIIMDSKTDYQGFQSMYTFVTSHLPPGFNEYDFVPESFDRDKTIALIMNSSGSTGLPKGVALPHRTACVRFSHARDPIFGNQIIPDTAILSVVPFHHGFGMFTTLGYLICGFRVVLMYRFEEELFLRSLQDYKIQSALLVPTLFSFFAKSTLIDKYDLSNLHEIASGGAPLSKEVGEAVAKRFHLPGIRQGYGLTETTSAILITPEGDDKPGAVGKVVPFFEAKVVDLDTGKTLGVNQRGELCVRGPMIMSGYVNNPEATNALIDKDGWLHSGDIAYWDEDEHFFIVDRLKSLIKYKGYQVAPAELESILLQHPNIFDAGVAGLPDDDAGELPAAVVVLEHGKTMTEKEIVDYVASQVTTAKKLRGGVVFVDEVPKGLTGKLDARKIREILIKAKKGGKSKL
Chain of Follistatin (Homo sapiens) (P19883 whole entry, looked up): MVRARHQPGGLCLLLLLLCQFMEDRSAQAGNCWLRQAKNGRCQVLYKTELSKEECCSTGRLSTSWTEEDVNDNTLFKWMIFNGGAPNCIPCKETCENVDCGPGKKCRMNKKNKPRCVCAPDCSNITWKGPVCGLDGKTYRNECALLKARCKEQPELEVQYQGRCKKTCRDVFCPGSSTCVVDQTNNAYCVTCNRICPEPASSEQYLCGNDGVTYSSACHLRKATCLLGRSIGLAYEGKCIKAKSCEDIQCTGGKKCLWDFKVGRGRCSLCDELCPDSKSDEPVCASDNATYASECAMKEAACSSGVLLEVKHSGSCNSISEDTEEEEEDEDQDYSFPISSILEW
Chain of Focal adhesion kinase 1 (Homo sapiens) (Q05397 whole entry, looked up): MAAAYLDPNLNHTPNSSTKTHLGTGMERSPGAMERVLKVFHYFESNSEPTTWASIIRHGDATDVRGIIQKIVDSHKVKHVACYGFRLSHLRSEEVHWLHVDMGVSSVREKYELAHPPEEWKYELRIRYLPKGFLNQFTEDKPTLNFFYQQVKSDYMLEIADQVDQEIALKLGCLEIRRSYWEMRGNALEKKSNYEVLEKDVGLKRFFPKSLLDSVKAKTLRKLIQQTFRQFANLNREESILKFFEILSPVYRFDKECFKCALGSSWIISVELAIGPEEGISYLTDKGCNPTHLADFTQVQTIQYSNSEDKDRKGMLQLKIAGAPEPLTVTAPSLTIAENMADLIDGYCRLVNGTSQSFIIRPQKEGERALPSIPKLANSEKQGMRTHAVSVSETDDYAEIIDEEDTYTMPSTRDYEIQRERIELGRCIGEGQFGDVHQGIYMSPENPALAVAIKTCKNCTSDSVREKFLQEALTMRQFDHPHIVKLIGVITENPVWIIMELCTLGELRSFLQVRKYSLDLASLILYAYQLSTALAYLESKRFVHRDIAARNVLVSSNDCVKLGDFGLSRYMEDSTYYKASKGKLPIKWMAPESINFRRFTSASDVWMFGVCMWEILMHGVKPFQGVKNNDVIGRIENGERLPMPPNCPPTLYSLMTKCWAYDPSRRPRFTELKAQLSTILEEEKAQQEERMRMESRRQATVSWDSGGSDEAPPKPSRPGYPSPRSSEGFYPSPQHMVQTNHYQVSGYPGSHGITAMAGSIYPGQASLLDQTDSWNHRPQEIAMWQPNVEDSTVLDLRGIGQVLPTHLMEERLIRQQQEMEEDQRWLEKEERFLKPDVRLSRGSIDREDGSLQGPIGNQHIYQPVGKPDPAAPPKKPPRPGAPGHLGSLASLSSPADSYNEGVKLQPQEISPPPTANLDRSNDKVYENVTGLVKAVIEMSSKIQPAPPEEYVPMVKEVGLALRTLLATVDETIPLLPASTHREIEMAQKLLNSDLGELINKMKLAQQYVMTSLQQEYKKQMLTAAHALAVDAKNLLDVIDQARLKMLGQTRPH
Chain of Fibroblast growth factor 2 (Homo sapiens) (P09038 whole entry, looked up): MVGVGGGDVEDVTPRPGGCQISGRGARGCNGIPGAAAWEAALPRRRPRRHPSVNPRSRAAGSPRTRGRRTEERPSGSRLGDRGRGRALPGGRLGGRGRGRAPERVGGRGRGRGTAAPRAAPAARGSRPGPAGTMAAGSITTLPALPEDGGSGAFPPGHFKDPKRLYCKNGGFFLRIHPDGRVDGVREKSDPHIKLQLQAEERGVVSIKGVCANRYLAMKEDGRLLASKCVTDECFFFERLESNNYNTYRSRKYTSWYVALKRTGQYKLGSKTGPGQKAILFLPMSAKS

For `COc1ccc([Si](C)(C)[C@@H]2[C@@H](CCO)O[C@]3(C(=O)N(Cc4ccccc4)c4ccc(N5C(=O)c6cccc7cccc5c67)cc43)[C@H]2C)cc1`, the composite z-score in [1] is -0.435; in assay [2], -0.0814; in assay [3], 0.15; in assay [4], -0.304; in assay [5] it was -0.384; in assay [6], -0.176. The composite z-score with Lefty1 is -0.52; in assay [8], 0.342. In addition, the figures for the z-score in assay [7] and in [9] were -0.0894 and -1.04 (inactive), respectively.
Consider `CCOC(=O)C[C@H]1[C@H](OC(=O)c2ccc(C(=O)c3ccccc3)cc2)[C@@H](NC(=O)CC(C)C)c2cc(OCCCO)ccc2N1C(=O)c1ccccc1`, for which the composite z-score in assay [1] turned out to be 0.152; in assay [2] it was 1.11; in assay [3] it was 0.188; in assay [4], 0.965; in assay [5], 0.839; in assay [6] it was 0.609. Moreover, the composite z-score in the assay with Lefty1 was determined as 1.26; in assay [8], 0.227. Also, the z-score in [7] was 1.63; in assay [9] it was -0.675 (inactive).
As to `CC1CC/C=C\[C@H]2OC34C=CCN(C(C)(C)C)C(=O)[C@H]3N(CCCCCO)C(=O)[C@@H]4C2C(=O)O1` (stereo not given in full), the composite z-score is -1.24 in [1]; -1.07 in assay [2]; -0.83 in [3]; -1.65 in assay [4]; -0.898 in [5]; -0.447 in [6]. Moreover, the composite z-score in the assay on Lefty1 was -0.113; in [8] it was -0.51. Besides, the z-score in assay [7] is -0.227; in assay [9] it was 0.152 (inactive).
For `CC(=O)NCCCC[C@@H]1NC(=O)[C@@H]2C[C@H](C(=O)NCCCCCN)[C@H](c3cccc(OCCO)c3)N2C1=O`, the composite z-score was 0.586 in [1]; 1.04 in assay [2]; 0.295 in assay [3]; 0.97 in assay [4]; 1.37 in assay [5]; 1.6 in assay [6]. The composite z-score with Lefty1 turned out to be 1.03; in assay [8], 0.79. Also, the values for the z-score in assay [7] and in [9] were 0.989 and 0.159 (inactive), respectively.
In the case of `CC1=C2[C@@H](CCc3ccccc3)OB(O)C[C@@H]2[C@@H]2C(=O)N(C)C(=O)[C@@H]2C1`, the composite z-score in assay [1] is -0.463; in [2] it was 0.591; in assay [3], 0.0327; in assay [4] it was 0.762; in assay [5], 0.587; in assay [6], 0.509. Also, the composite z-score amounted to 0.617 in the assay with Lefty1 and 0.344 in assay [8]. The z-score in assay [7] is -0.0475; in [9] it was 0.143 (inactive).
For the compound `CCOC(=O)C1=CC[C@@H](c2ccccc2F)N(S(=O)(=O)c2ccc(C)cc2)[C@H]1c1ccccc1`, the composite z-score in [1] was 0.477; in assay [2], 1.07; in assay [3] it was 0.13; in [4] it was 0.756; in [5], 0.685; in [6], 0.0808. The figures for the composite z-score (in the assay with Lefty1; in [8]) were 0.644 and 0.349, respectively. Further, the z-score was 1.4 in assay [7] and 1.56 (inactive) in assay [9].
Regarding `CN(C)CCCCCCNC(=O)[C@@H]1C[C@@H]2C(=O)N3CCC[C@H]3C(=O)N2[C@@H]1c1cccc(OCCO)c1`, the composite z-score in assay [1] came to 2.58; in assay [2], 1.23; in assay [3], 0.338; in assay [4], 0.552; in assay [5], 1.37; in [6], 1.58. Besides, the composite z-score in the assay with Lefty1 worked out at 1.48; in assay [8], 1.1. For the same compound, the z-score in [7] was -0.17; in [9], -0.138 (inactive).
Regarding `CCCCC[C@H]1OC[C@@]23C=C(Br)[C@@H](CC12)[C@@]1(CO1)C3=O` (stereo not given in full), the composite z-score is 2.98 in assay [1]; -0.327 in assay [2]; 0.215 in assay [3]; -0.411 in [4]; 0.0488 in [5]; -0.165 in assay [6]. Also, the results for the composite z-score (in the assay with Lefty1; in assay [8]) were 0.505 and -0.407, respectively. The z-score in assay [7] is 0.617; in assay [9], -0.0658 (inactive).
For the compound `NC(=O)NCC#Cc1ccc2c(c1)[C@]1(C(=O)N2)[C@H](C(=O)N2CCN(c3ncccn3)CC2)[C@H]2C(=O)O[C@H](c3ccccc3)[C@H](c3ccccc3)N2[C@@H]1c1ccc(O)cc1`, the composite z-score in [1] turned out to be 1.43; in [2], 1.14; in assay [3], 0.244; in assay [4], 0.768; in [5], 1.37; in [6] it was 1.3. Moreover, the composite z-score with Lefty1 was determined as 0.36; in assay [8] it was 0.542. In addition, the z-score in assay [7] is -0.982; in assay [9], -0.598 (inactive).
With `CCCC[C@@H](O)C1=C(COC)C[C@H]2C(=O)N(Cc3ccccc3)C(=O)[C@H]2[C@H]1CO`, the composite z-score was 0.708 in [1]; 0.33 in assay [2]; -0.285 in assay [3]; 0.98 in assay [4]; 0.855 in [5]; 1.33 in [6]. Further, the results for the composite z-score (with Lefty1; in assay [8]) were 0.697 and 1.13, respectively. Further, the z-score is 0.699 in assay [7] and -0.903 (inactive) in assay [9].
Turning to `O=C(C1N=C(c2ccc(OCCCO)cc2)N(c2ccccc2)O1)N1CCCCC1` (stereo not given), the composite z-score amounted to 1.94 in [1]; 1.25 in assay [2]; 0.634 in [3]; 1 in assay [4]; 1.05 in assay [5]; 0.423 in assay [6]. Besides, the composite z-score came out at 0.168 in the assay on Lefty1 and 1.31 in assay [8]. The z-score was 0.924 in assay [7] and -10.6 (active) in [9].
For the compound `O=C1C2C=CC(C(O)C3CC=CCC3)N(Nc3ccccc3)C2C(=O)N1c1ccccc1` (stereo not given), the composite z-score in [1] was determined as 0.41; in assay [2], 1.21; in assay [3], 1.17; in assay [4], 0.944; in assay [5] it was 1.27; in assay [6], 0.119. In addition, the composite z-score with Lefty1 came to 0.135; in assay [8], 0.458. Further, the z-score in assay [7] is -1.15; in assay [9], -0.313 (inactive).
On to `CS(=O)(=O)CCOC(=O)C1=CC(c2ccc(CO)cc2)=CC(C2CC2)N(Cc2sc3ccccc3c2Cl)C=C1C(=O)OCCS(C)(=O)=O` (stereo not given), for which the composite z-score in assay [1] came out at 1.27; in [2], 0.795; in assay [3], 0.716; in [4], 0.88; in [5] it was 1.28; in assay [6], 0.881. For the same compound, the results for the composite z-score (with Lefty1; in assay [8]) were 0.851 and 0.861, respectively. Besides, the z-score in [7] was 2.04; in assay [9] it was -1.86 (inactive).
In the case of `COCCOC(=O)N1C(=O)[C@@]2(c3cc(C#CC4(O)CCCCCC4)ccc31)[C@H](C(=O)Nc1nc3ccccc3s1)[C@H]1C(=O)O[C@H](c3ccccc3)[C@H](c3ccccc3)N1[C@@H]2c1ccc(O)cc1`, the composite z-score in [1] came to 1.89; in assay [2], 1.24; in assay [3], 0.783; in assay [4], 0.942; in assay [5] it was 1.28; in assay [6], 1.06. Further, the composite z-score is 1.15 in the assay on Lefty1 and 0.275 in assay [8]. Moreover, the z-score is -1.14 in assay [7] and -0.557 (inactive) in assay [9].
As to `O=C(c1ccccc1)N1C(=O)[C@]2(Cc3ccccc31)N=C(c1ccc(OCCCO)cc1)O[C@@H]2c1ccccc1`, the composite z-score was 1.87 in assay [1]; 1.23 in assay [2]; 0.677 in assay [3]; 0.965 in assay [4]; 1.24 in [5]; 0.944 in assay [6]. Moreover, the figures for the composite z-score (with Lefty1; in assay [8]) were 0.764 and 0.305, respectively. In addition, the z-score is -2.12 in assay [7] and -1.33 (inactive) in assay [9].
As for `CCCCC(O)C1C=CC2C(=O)N(C)C(=O)C2N1N(c1ccccc1)c1ccccc1` (stereo not given), the composite z-score is 1.92 in [1]; 1.15 in assay [2]; 0.912 in [3]; 0.824 in assay [4]; 0.613 in [5]; -0.604 in assay [6]. Also, the composite z-score in the assay with Lefty1 came to 0.194; in assay [8], 1.21. The z-score is 0.804 in [7] and -0.004 (inactive) in assay [9].
On to `COc1cc(C(O)C2C=CC3C(=O)N(C)C(=O)C3N2Nc2ccccc2)cc(OC)c1OC` (stereo not given), for which the composite z-score in [1] is 2.78; in assay [2] it was 1.23; in assay [3], 1.05; in assay [4], 1; in [5], 0.568; in [6], -0.397. Moreover, the composite z-score is -0.714 with Lefty1 and 1.14 in assay [8]. The z-score was 0.29 in [7] and -1.36 (inactive) in assay [9].
